Data as given in ChEMBL document CHEMBL4513216, “Probing the Open Global Health Chemical Diversity Library for Multistage-Active Starting Points for Next-Generation Antimalarials” (ACS Infect Dis, 2020).
Out of some 69,000 compounds screened, about 8,600 (12%) showed an effect of 50% or more. This excerpt belongs to a sample that is enriched for strong results.

system: Plasmodium berghei; experiment: Screen against P. berghei liver stage (PbLuc), transformed with Luciferase, at 10uM; format: functional, HepG2; conditions: tested at 10 uM

Row | SMILES | INHIBITION
1 | CS(=O)(=O)N1CCN(c2ccnc(N3CCCC3)n2)CC1 | 50.8%
2 | Cc1ccc(CN2C[C@H](NC(=O)c3nccn3C)[C@H]3OCCC[C@H]32)o1 | 75.6%
3 | CC(C)OCCCN(CC(=O)N1CCNCC1)C(=O)c1ccc(F)cc1 | 55.7%
4 | Cc1nc(C(F)(F)F)nc(N2CCC(O)(C(=O)O)CC2)c1C | 24.4%
5 | O=C(c1cnc2c(c1)CCC2)N1CCCC(CO)(CC2CC2)C1 (stereo unspecified) | 68.4%
6 | CC(C)N(C)Cc1n[nH]c2c1CCN(C(=O)c1cc[nH]n1)C2 | 8.03%
7 | COCC(=O)N1CCC2(CCCN(Cc3cnn(C)c3)C2)C1 (stereo unspecified) | 47.4%
8 | O=C(c1ccoc1)N1CCc2c(COCC3CC3)cncc2C1 | 64.9%
9 | CCn1ncc2c1CCCC2NCc1ccc(OC)cc1OC (stereo unspecified) | 42%
10 | O=S(=O)(C1CC1)N1C[C@H]2CCC[C@@]2(COCc2ccccn2)C1 | 43.9%
11 | CC(=O)NCC(=O)N1CCc2nc(-c3ccccc3)nc(C)c2CC1 | 37.9%
12 | CCN1CCC(CNC(=O)C2(c3cccc(C)c3)CCCCC2)CC1 | -3.2%
13 | Cc1cnc(C(=O)N2CCN3C[C@H](OCc4cccnc4)C[C@H]3C2)cn1 | 52%
14 | Cn1c(=O)c2cc(C(=O)NCCc3ccccc3)ccc2n(C)c1=O | -0.371%
15 | O=C1N[C@H]2OCCC[C@H]2[C@H](c2ccccc2C(=O)O)N1 | -0.495%
16 | Cn1nc(C#N)c2c1CN(C(=O)c1cccnc1)CCC2 | 9.3%
17 | c1ccc(CCCC2CN(Cc3ncc[nH]3)CCO2)cc1 (stereo unspecified) | 28.5%
18 | CC(C)c1nc(C2CCCN(C(=O)c3ccc(N(C)C)nn3)C2)no1 (stereo unspecified) | 30.3%
19 | CCN(Cc1ccncc1)C(=O)c1cc(C)c(C)c(S(N)(=O)=O)c1 | 52.8%
20 | CCc1c(C)nc2n(c1=O)CC(C(=O)Nc1ncccc1C)CS2 (stereo unspecified) | -0.621%
21 | CC(C)NC(=O)N1CCC2(CC(=O)N(c3ccsc3)C2)C1 (stereo unspecified) | 48.2%
22 | COCC1c2nnn(CC3CC3)c2CCN1C(=O)c1sccc1C (stereo unspecified) | 72.3%

Row | SMILES | INHIBITION
23 | COc1ccc(Nc2nc3c(C)nn(C)c3c(=O)n2C)cc1 | 9.04%
24 | CCc1nc(NS(=O)(=O)c2cccc(F)c2C)no1 | 39.7%
25 | CC(C)n1c2ccccc2c2c1cc(C(=O)N(C)C)n2C(=O)N(C)C | 47.5%
26 | CC(C)CN1C(=O)CO[C@@H]2CN(C(=O)[C@H]3CCCO3)C[C@H]21 | 36.4%
27 | Cn1c(CN2CCOC[C@H]2c2nc(C(C)(C)C)co2)nc2ccccc21 | 52%
28 | Cc1occc(=O)c1OCc1noc(C(=O)NC2CCCC2)n1 | 6.67%
29 | CNS(=O)(=O)c1ccc(C(=O)N2CCCC2c2ccccc2C)o1 (stereo unspecified) | 7.27%
30 | O=C(c1cnn(-c2ccccc2F)c1)N1CCN(CCO)CC1 | -10.3%
31 | CNC(=O)C1(CCCc2ccccn2)CN(Cc2nccn2C)C1 | -40.1%
32 | CN(c1ccc(CNc2ccc(Cl)cn2)cc1)S(C)(=O)=O | -95.7%
33 | CC(C)Oc1ccccc1NC(=O)N1CCC(n2cncn2)CC1 | 56.6%
34 | c1ccc(CN2CCc3ncnc(C4CCOC4)c3CC2)nc1 (stereo unspecified) | 33%
35 | CCN(Cc1ccco1)C(C)c1nc(C(C)(C)C)no1 (stereo unspecified) | 2.9%
36 | NC1(CNC(=O)c2cc3ccccc3[nH]2)CCCC1 | -8.28%
37 | CC(C)(C)OC(=O)N[C@H]1CCN(c2cncc(Br)c2)C1 | 22%
38 | CC(NCc1c(C(C)C)nn(C)c1N1CCOCC1)C(=O)N(C)C (stereo unspecified) | 19.45%
39 | CNC(=O)CC1CCN(C(=O)NCc2cn3c(C)cccc3n2)CC1 | 45.2%
40 | COCCC(=O)N1CC2(CCN(c3ccccc3)C2)C1 | 12.1%
41 | CCn1ncnc1CN(CCOC)Cc1ccc(C)cc1 | 49.9%
42 | COc1cccc(C(O)CN2CCN(c3cccc(C)c3)CC2)c1 (stereo unspecified) | 16%
43 | Cn1cc(C(=O)NC[C@@H]2OC[C@H]3CN(S(C)(=O)=O)CC[C@H]32)cn1 | 18.5%
44 | Cn1ccnc1CN1CCC(c2nc3ccccc3n2C)CC1 | 39.3%

Row | SMILES | INHIBITION
45 | CC1(C)Cc2nc(C(C)(C)C)ncc2C(NC(=O)Cc2nnn[nH]2)C1 (stereo unspecified) | -0.71%
46 | Cn1cc(C(=O)N[C@@H]2CN(Cc3cccnc3)[C@@H]3CCCO[C@@H]32)cn1 | 3.25%
47 | Cc1ccccc1CC(=O)N1CCOCC1c1c(C)n[nH]c1C (stereo unspecified) | 41.65%
48 | N#Cc1cccnc1OC1CCN(S(=O)(=O)c2ccc(F)c(Cl)c2)CC1 | 64.3%
49 | Cc1ccnc(OC[C@]23COC[C@H]2CN(C(=O)Cc2ccsc2)C3)n1 | -39.9%
50 | CC(=O)N1CCC2(CC1)CC(Oc1ccccc1)CO2 (stereo unspecified) | 33.5%
51 | CC(Cn1cncn1)NC(=O)Nc1ccc(F)cc1OCC1CC1 (stereo unspecified) | -21.1%
52 | CC(C)NC(=O)c1nnn(-c2ccc(F)cc2)c1C1CC1 | -38.2%
53 | O=C(CNc1cc(-n2cnnn2)ccc1F)NCc1ccccc1 | 53.4%
54 | Cn1cnc2c1CCN(Cc1csc(C3CCCCC3)n1)C2 | 33.3%
55 | CN(CCC(O)c1ccccc1)Cc1ccccc1C#N (stereo unspecified) | 41.1%
56 | N#CCCN(Cc1ccco1)C(=O)c1ccc(OCC2CC2)cc1 | 69.5%
57 | CC(c1nccs1)n1cc(-c2cc(CN3CCCCC3)cs2)nn1 (stereo unspecified) | 21.5%
58 | Cc1ccc(-c2nnn(CCN3C(=O)CCC3=O)n2)cc1 | -47.1%
59 | COc1cc2ccccc2cc1C(=O)N1CCCC(c2nncn2C)C1 (stereo unspecified) | -8.11%
60 | CC(C)OCc1cccc(NC(=O)N(C)Cc2ncnn2C)c1 | 45.8%
61 | O=C1CC(c2ccccc2F)c2c(n(C3CCCC3)[nH]c2=O)N1 (stereo unspecified) | 68.5%
62 | COCCN(CCOC)C(=O)c1cnn(C)c1-n1c(C)ccc1C | 42.1%
63 | Cn1cc(CN2CCC3(CC2)CC(Nc2nccs2)CO3)cn1 (stereo unspecified) | 13.6%
64 | Cc1cccnc1CCNC(=O)CC1C(=O)NCCN1CCC(C)C (stereo unspecified) | -23%
65 | CC(c1cccc(-c2nccn2CCc2cn[nH]c2)c1)N(C)C (stereo unspecified) | 85.9%
66 | Cc1ccc(S(=O)(=O)c2ncccc2CN2CCOCC2)cc1 | 37.8%

Row | SMILES | INHIBITION
67 | O=C(NC1(c2cccc(F)c2)CCOCC1)c1ccccn1 | 26.8%
68 | O=C1NCCCc2[nH]c(C3CCN(C(=O)C4CC4)CC3)nc21 | 10.4%
69 | Cc1ccc(CNC(=O)c2ccc(=O)n(C)n2)c(OC2CCCC2)c1 | 5.91%
70 | Cc1noc([C@H]2C[C@@H]3CCN(C(=O)N(C)C)C[C@H]3O2)n1 | 54.6%
71 | Cc1ncnc2c1CCN(C(=O)Cc1cccc(F)c1)CC2 | 36.4%
72 | O=C(c1cnccn1)N1CCC(CN2CCOCC2)CC1 | 30%
73 | Cc1ccc(CN2CC[C@H]3[C@H]2CCN3S(C)(=O)=O)s1 | 58.7%
74 | CCC1CN(CC(=O)Nc2cc(C)nn2C)CCO1 (stereo unspecified) | 23.4%
75 | Cc1cccc(CN2CCC3(CC2)COC(COCC2CC2)C3)n1 (stereo unspecified) | 43%
76 | CCOc1no[n+]([O-])c1-c1ccccc1 | 36.9%
77 | COc1ccnc(N2CCN(Cc3nc(-c4ccoc4)no3)CC2)c1 | 9.52%
78 | O=C(O)CN1CCCC2(CCN2Cc2cccc(F)c2)C1 (stereo unspecified) | 44.8%
79 | O=C(Nc1ccnc2ccnn12)c1ccc(N2CCC(O)CC2)cc1 | 38.1%
80 | CN(Cc1csc(-c2cccs2)n1)C(=O)CN1CCOC1=O | 55%
81 | CSCCNC(=O)C1CCC(=O)N(C2CCCC2)C1 (stereo unspecified) | 17.9%
82 | Cc1cc(C)n(CCCN(C)c2cc(C3CC3)ncn2)n1 | 8.7%
83 | CCc1ccc(NC(=O)N2Cc3c(CN(C)C)nn(C)c3C2)cc1 | 33%
84 | COCCOC1CCN(C(C(=O)O)c2ccc(F)c(Cl)c2)CC1 (stereo unspecified) | 23.9%
85 | CN(C)CCO[C@H]1C[C@@H](O)C12CCN(c1nccc3ccccc13)CC2 | -3.58%
86 | CS(=O)(=O)c1ccc2c(c1)N(C(=O)Cc1cccc(F)c1)CCC2 | 30.9%
87 | CC(C)c1nc(C2CCCN(C(=O)CCc3cscn3)C2)no1 (stereo unspecified) | -43.5%
88 | Cc1ccccc1-n1cc(-c2ccnc(N[C@@H](CO)C(C)C)n2)cn1 | 8.7%

Row | SMILES | INHIBITION
89 | CCS(=O)(=O)NC[C@]12COC[C@H]1CN(Cc1ccncc1)C2 | 53.9%
90 | COc1ccc(C(=O)N2CCC(Nc3cccnn3)CC2)c(F)c1 | -32%
91 | Cc1ccc(N2CCCC(NCc3ccc4c(c3)OCCO4)C2)nn1 (stereo unspecified) | -19.4%
92 | CCC(C)NC(=O)c1nn(C)c(NC(=O)c2ccccc2OC)c1F (stereo unspecified) | 19.3%
93 | CN(Cc1ccncc1)C(=O)NC1CCCN(c2ncccn2)C1 (stereo unspecified) | 36.1%
94 | CC(NCc1cc(O)c2cccc(F)c2n1)c1ccccc1O (stereo unspecified) | 25%
95 | Cc1ccc(CN(CCCn2ccnc2)Cc2cnn(C)c2)s1 | 24.4%
96 | COCCN1CCC(C(=O)N(C)Cc2cccc(Cl)c2)C1 (stereo unspecified) | 13.9%
97 | Cc1nc(CN2CCC(N3CCN(C)C3=O)CC2)no1 | 11.2%
98 | CCOC(=O)N1CCC(n2cc3[nH]cccc-3c2=O)CC1 | 9.63%
99 | CC(C)NC(=O)CCN1CCCC1c1cccc2c1OCCO2 (stereo unspecified) | 35.4%
100 | COCCN1CCC1c1cc(N)nc(C)n1 (stereo unspecified) | 26.7%
101 | O=C(NCCc1cccs1)NCC(O)c1cccc(F)c1 (stereo unspecified) | -54.4%
102 | CN(Cc1cncnc1)[C@H]1CN(C(=O)c2ccco2)[C@@H]2CCCO[C@@H]21 | -35.8%
103 | O=c1ccc2c(n1Cc1ccncc1)CCN(Cc1ccoc1)CC2 | -37.9%
104 | COCCC(=O)N1CCCC1c1nccnc1Nc1ncccn1 (stereo unspecified) | 33.7%
105 | Cc1cccc(CN2CC[C@@H]3[C@@H]2CCN3C(=O)Cc2cccs2)n1 | 42.1%
106 | CO[C@@H]1CN(c2ccccc2)S(=O)(=O)[C@@]12CCN(Cc1cncs1)C2 | 41.9%
